This passage reports growth results from PubChem BioAssay (NCI).

Molecules are shown by their SMILES. This is part of a sample that, as a whole, favours compounds with a hit. Of some 83,000 tested, about 20% had one in any assay.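 48-hour exposure, single concentration, 96-well plates; percent growth endpoint where 0 means no net growth. Active: below 10.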 Unmarked numbers belong to inactive results. The source made the active and inactive calls.

Holding throughout (assay): NCI-60 one-dose screen, 48 h (100 = growth as untreated, 0 = no growth, -100 = all killed)
Common to all, as to settings: 10 µM unless noted

Assay [1] deals with HCT-15 colon.
Assay [2] relates to HT29 colon.
Assay [3] deals with SNB-75 CNS.
Assay [4] relates to SNB-19 CNS.
Assay [5] deals with U251 CNS.
Assay [6] deals with PC-3 prostate.
Assay [7] relates to SK-MEL-5 melanoma.
For assay [8], the system named is UACC-62 melanoma.
The subject of assay [9] is LOX IMVI melanoma.
Assay [10] has as its system SK-MEL-28 melanoma.

As to `O=c1c2sc3ccccc3c2nnn1-c1ccc(F)c(Cl)c1`, the growth in assay [1] was 56.7%; in assay [2], 69.9%; in [3], 39.5%; in [4] it was 61.1%; in [5], 59.1%; in [6], 54.8%. The growth in assay [7] is 67.3%; in [8], 78.4%; in assay [9], 58.1%; in assay [10] it was 72.7%.
In the case of `N[C@@H](CO)C(=O)O`, the growth was 109% in [1]; 109% in assay [2]; 93.3% in assay [3]; 105% in [4]; 102% in assay [5]; 96.8% in assay [6]. Moreover, the growth in assay [7] is 104%; in assay [8] it was 91.9%; in assay [9] it was 130%; in [10], 107%.
In the case of `Cc1nc2n[nH]c(N)c2nc1C`, the growth in assay [1] is 103%; in [2], 93.6%; in [3] it was 93.1%; in assay [4], 103%; in assay [5] it was 107%; in assay [6] it was 102%. Besides, the growth in assay [7] was 96.6%; in [8], 106%; in assay [9], 98.9%; in assay [10], 105%.
Turning to `Cc1[nH]n(C(=O)c2ccncc2)c(=O)c1N=Nc1ccc(O)c(C(=O)O)c1`, the growth in [1] is 112%; in [2], 115%; in assay [3], 89.9%; in assay [4], 116%; in assay [5], 119%; in assay [6], 102%. Moreover, the growth in assay [7] was 106%; in assay [8] it was 96.2%; in [9], 75.7%; in [10] it was 109%.
`Cc1cc(NC(=O)C2c3ccccc3C(=O)N(CC(C)C)C2c2cccs2)no1` (stereo not given): the growth in assay [1] was 7.04% (active); in assay [2], -29.4% (active); in [3], 61.4%; in [4], 81.9%; in [5] it was 21.2%; in assay [6], 9.17% (active). The growth was 14.2% in assay [7], -84.5% (active) in assay [8], -85.3% (active) in assay [9] and -86.8% (active) in assay [10].
As for `CC1C2CCC(C2)C1COCCOCCO` (stereo not given), the growth in [1] is 98.3%; in [2] it was 102%; in [3], 109%; in assay [4], 123%; in assay [5], 91.9%; in assay [6] it was 101%. The growth is 106% in [7], 104% in assay [8], 94.9% in assay [9] and 109% in assay [10].
In the case of `O=C(C(Br)C(Br)c1ccccc1)C(Br)C(Br)c1ccccc1` (stereo not given), the growth in assay [1] is -66.4% (active); in [2], -76% (active); in assay [3] it was 60%; in assay [4] it was 72.8%; in [5], 4.89% (active); in assay [6], -31.2% (active). Further, the growth is 2.03% (active) in assay [7], -83.5% (active) in [8], -79.1% (active) in assay [9] and -35.6% (active) in assay [10].
Turning to `CCN(CC)CCNc1c(C)cc(CO)c(Cl)c1C`, the growth in assay [1] is 106%; in [2], 97%; in [3], 90.2%; in assay [4], 92.8%; in [5], 105%; in [6] it was 97.9%. The growth was 106% in assay [7], 102% in assay [8], 98.8% in assay [9] and 104% in assay [10].
`CCCCN(CCCC)CCC(=O)c1ccc(OC)c2ccccc12`: the growth in [1] was 99.7%; in assay [2] it was 98%; in [3] it was 97.7%; in assay [4] it was 87%; in [5], 86.7%; in [6], 84.7%. For the same compound, the growth in assay [7] is 101%; in assay [8], 93.5%; in assay [9] it was 78.9%; in [10] it was 154%.
With `[Ag].[Ag].[NH-]S(=O)(=O)c1ccc(N=Nc2cc(N=Nc3ccc(S([NH-])(=O)=O)cc3)c3c(NC(=O)C(Cl)Cl)cccc3c2OC(=O)C(Cl)Cl)cc1.[c-]1nccs1.[c-]1nccs1`, the growth was 79% in assay [1]; 76.2% in assay [2]; 51.3% in assay [3]; 80.7% in assay [4]; 75.2% in assay [5]; 48.2% in assay [6]. Besides, the growth is 35.6% in [7], 91.8% in assay [8], 78.7% in assay [9] and 89.1% in [10].
Turning to `COc1ccc(-c2nc3ccc(Cc4ccc5nc(-c6ccc(OC)cc6)[nH]c5c4)cc3[nH]2)cc1`, the growth in assay [1] was 77.1%; in assay [2], 44.2%; in assay [3], 92.9%; in assay [4] it was 49%; in [5], 16.9%; in assay [6], 43.3%. For the same compound, the growth in assay [7] was 13.5%; in [8], 38.2%; in [9], 15.7%; in assay [10] it was 82.3%.
Consider `COC(=O)c1ccc(NC(N)=NCCC(C)(C)c2ccc(C(F)(F)F)cc2)nc1`, for which the growth in assay [1] is 37.8%; in assay [2], 11.6%; in assay [3], 67.3%; in assay [4], 59.9%; in [5], 30.5%; in assay [6], 36%. For the same compound, the growth was -85.4% (active) in assay [7], 55.2% in [8], -77.3% (active) in assay [9] and 35.2% in assay [10].
As to `Nc1cc2nc3ccccc3oc-2cc1=O`, the growth in assay [1] was 18.2%; in assay [2], 38.8%; in assay [3], -86% (active); in [4], 80.8%; in assay [5], 35.6%; in [6] it was 27.8%. The growth in assay [7] was -97.9% (active); in assay [8] it was -75.2% (active); in assay [9] it was -11.4% (active); in [10], -56.2% (active).
Take `ClCc1cccc(CSc2ncnc3c2ncn3Cc2cccc(CCl)c2)c1`: the growth in assay [1] is 20.7%; in assay [2], 13.2%; in assay [3] it was -13.8% (active); in assay [4], 45.6%; in assay [5], -69.8% (active); in [6], 49.8%. Also, the growth in assay [7] is 20.2%; in assay [8], 6.23% (active); in assay [9] it was -8.54% (active); in [10] it was 27.4%.
